HCMV inh: qHTS Assay for inhibitors of the human cytomegalovirus (HCMV). activity change, negative = inhibition, % at 57.5 µM. HFF cells, HCMV-luciferase reporter, 72 h; hits give low values. AID 1259415, 2018. 410,000 tested, 4.5% active; in the data active means activity change below about -60%; inconclusive means no clear call, values can overlap the other calls; inactive means above about -39%; further: on the % scale 0 is the no-effect control and ±100 the full control effect
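Luciferase read-out from HCMV-luciferase-infected HFFs (MOI 1 PFU/cell) 72 h post infection at 37C; compounds added after 16 h cell attachment; activity normalized between buffer-only basal and Salinomycin (10uM) inhibitor controls.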
Shiga inhibitor: A qHTS for Small Molecule Inhibitors of Shiga Toxin; Vero cells, Shiga toxin protein synthesis inhibition reporter; inhibition, % at 38.7 µM; 290,000 tested, 9.2% active; AID 2315, 2010; in the data active means inhibition mostly above about 28%, no sharp cut-off; inactive means mostly below about 43%; further: 0% is about no effect
Pf growth 48h: Primary qHTS for delayed death inhibitors of the malarial parasite plastid, 48 hour incubation; P. falciparum luciferase growth in erythrocytes, 48 h; Potency, µM (top dose mostly 28.7 µM), for inactives: top-dose activity change, negative = inhibition, usual class: inhibitors; 310,000 tested, 5.9% active; AID 504832, 2011; further: potency means the concentration at half of the fitted maximal effect; on the % scale 0 is the no-effect control and ±100 the full control effect
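Firefly luciferase activity from engineered P. falciparum reports growth; inhibitors lower the luminescent signal. Cultures contained 2% hematocrit erythrocytes at 0.1% final parasitemia.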
Cycloheximide cs: Cycloheximide Counterscreen for Small Molecule Inhibitors of Shiga Toxin. cell reporter, cycloheximide protein synthesis inhibition counterscreen. max response, %. 300,000 tested, 12% active. AID 2314, 2010; in the data active means max response mostly above about 13%, no sharp cut-off; inactive means mostly below about 14%; further: read at 38.3 µM for the half of the compounds with a filed dose; 0% is about no effect
Pf growth 96h: Primary qHTS for delayed death inhibitors of the malarial parasite plastid, 96 hour incubation; 320,000 tested, 6.9% active; P. falciparum luciferase reporter growth, 96 h; AID 504834, 2011; Potency, µM (doses to about 28.7 µM), for inactives: at the top dose activity change, negative = inhibition, usual class: inhibitors; further: potency means the concentration at half of the fitted maximal effect; on the % scale 0 is the no-effect control and ±100 the full control effect
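P. falciparum expressing integrated firefly luciferase grown in erythrocytes (2% hematocrit, 0.05% parasitemia final) with compounds for 96 hours at 37 C, 5% CO2. Growth inhibition read as loss of luminescence after adding luciferase detection reagent.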
HCV inh: qHTS Assay for Inhibitors of Hepatitis C Virus (HCV); Huh7.5.1 HCVcc-Cre infection, luciferase reporter, 44 h; 340,000 tested, 3.4% active; Potency, µM (doses to about 41.8 µM), inactives show top-dose activity change, negative = inhibition, most hits filed as inhibitors; further: potency means the concentration at half of the fitted maximal effect; on the % scale 0 is the no-effect control and ±100 the full control effect
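Antiviral activity was scored by luciferase reporter output from cells infected with HCVcc-Cre (~0.5 moi) in presence of compound, 44 h infection period, cells seeded 1,000/well 4 h prior.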
Active calls of the source: *; ? = inconclusive; . = no result given; + = active, no number. The list is not random: actives were taken first. Their share in the collection is about 21%. Unless noted, the call rests on the fitted dose curve; in most records, active means well fitted inhibition curve with a large enough effect; inconclusive means small, poorly fitted or top-dose-only effect, or another doubt; inactive means no such curve, though single readings can be large or run the other way.

SMILES	HCMV inh	Shiga inhibitor	Pf growth 48h	Cycloheximide cs	Pf growth 96h	HCV inh
FC(F)(F)c1ccc(C2[C@H]3CN(CC4CCCCC4)[C@H](c4ccccc4)C34CC2(c2cccnc2)C4)cc1 (stereo partly drawn)	-20	-8	3.3µM*	-3	3.3µM*	-7%
COc1ccc(-c2nc(CS(=O)CC(=O)NCCCN3CCOCC3)c(C)o2)cc1OC (stereo not drawn)	0	0	12%	6	?	11%
Cn1c(N=Nc2ccc(N3CCOCC3)cc2)[n+](C)c2ccccc21	?	94*	-4%	48*	5%	-17%
Cc1nc(-c2cccc(Br)c2)ccc1C(=O)O	-24	4	7%	-4	17%	11%
CN(Cc1ccccc1)C(=O)COC(=O)COc1ccc(C#N)cc1	93	9	131%	-1	6%	9%
Cc1cccc(Nc2nc(-c3ccc4c(c3)OCCO4)cs2)c1	31	120*	.	44*	-87%	-27%
COCCNC(=O)c1ccc(CN2CCc3ccccc3C2)cc1	-14	-2	2%	-4	?	-1%
CCOC(=O)CCc1c(C)c2ccc(OCC(=O)OC(C)C)cc2oc1=O	-33	+	10%	34*	35%	11%
CCCc1nc2oc3c(NCCCN(C)C)ncnc3c2c2c1CCCC2	-98*	-43	9.3µM*	-6	13µM*	-77%
CCN(c1ccccc1)S(=O)(=O)c1cccc(C(=O)N2CCN(S(=O)(=O)c3ccccc3)CC2)c1	9	-7	?	0	8.3µM*	?
COc1ccc(N2CCN(C(=O)c3cccc(S(=O)(=O)N4CCCc5ccccc54)c3)CC2)cc1	-22	.	?	.	?	?
CCc1ccc(NC(=O)CN2C(C(=O)OC)=C(c3ccccc3)c3ccccc3S2(=O)=O)cc1	-5	.	.	.	.	.
Cc1ccc(CNC(=O)CSc2nc3c(sc4ccccc43)c(=O)n2CCCN2CCCC2)cc1	-39	-21	10µM*	-14	25%	?
COc1cccc(C(=O)NC2CCN(C(=O)N3c4ccccc4Sc4ccccc43)CC2)c1	?	-5	8.3µM*	4	5.2µM*	?
CCNC(=O)NC(=O)C(C)OC(=O)C(C)(C)Oc1ccc(Cl)cc1 (stereo not drawn)	0	-5	1%	-1	24%	11%
O=C1CN(C(=O)COC(=O)c2ccccc2O)c2ccccc2N1	-39	5	-19%	1	2%	3%
COc1ccc(-c2cn3nc(SCC(=O)Nc4ccccc4F)ccc3n2)cc1	44	.	.	.	.	.
CCOC(=O)c1[nH]c2ccc(F)cc2c1NC(=O)C(C)N1CCc2cc(OC)c(OC)cc2C1 (stereo not drawn)	-30	-17	15µM*	-2	?	?
O=C(COc1ccc(/C=N/NC(=O)c2ccccc2O)cc1)Nc1ccc([N+](=O)[O-])cc1	-8	-12	-7%	-1	12µM*	?
C=CCOC(=O)C1=C[C@@H](c2ccc3c(c2)OCO3)C[C@@H](OCc2ccc(CO)cc2)O1	18	82*	?	19*	?	?
O=C(CSc1ccccc1)Nc1ccc(N2CCOCC2)c(F)c1	65	120*	93%	57*	86%	7%
O=C(N/N=C/c1c(O)ccc2ccccc12)c1ccc[n+](CCO)c1	-10	-12	9.3µM*	-4	5.2µM*	11%
C/C(=N\NC(=O)C1(C)CC1(Br)Br)c1cccc(NC(=O)c2ccc(C)o2)c1 (stereo not drawn)	-13	52*	?	28*	-21%	.
CC[C@]12c3[nH]c4ccccc4c3CCN1C(=O)C(CC(=O)NCC13CC4CC(CC(C4)C1)C3)C[C@@H]2C(=O)N1CCN(C(=O)C2CC2)CC1 (stereo partly drawn)	-16	.	.	.	.	22µM*
CCCC(C(=O)NCc1ccco1)N(Cc1ccco1)C(=O)CNS(=O)(=O)c1ccccc1 (stereo not drawn)	15	4	-7%	1	?	4%
SMILES	HCMV inh	Shiga inhibitor	Pf growth 48h	Cycloheximide cs	Pf growth 96h	HCV inh
COc1ccc2nc(-c3cccc(N)c3)[nH]c2c1	40	32	320%	18*	35%	-16%
Cc1ccccc1NP(=O)(c1ccccc1)c1nc2ccccc2s1 (stereo not drawn)	-2	36	?	18	25%	-26%
COc1ccc(N2C(=O)CC(Sc3ncn[nH]3)C2=O)c(OC)c1 (stereo not drawn)	-98*	-12	-14%	8	3%	16µM*
COc1ccccc1NC(c1cccnc1)c1ccc2cccnc2c1O (stereo not drawn)	-2	-2	?	5	?	?
Cn1c(=O)c2c(nc(CN3CCN(C(=O)c4ccco4)CC3)n2Cc2cccc(Cl)c2)n(C)c1=O	27	-8	4.7µM*	-3	-6%	-14%
COc1cc(OC)c(OC)cc1/C=N/Nc1ncnc2c1[nH]c1ccccc12	-7	-12	?	3	-19%	10µM*
COc1ccc(OC)c(Nc2cc(C)nc3ccc(C)cc23)c1	-13	.	.	.	.	22µM*
O=C(CSc1nc2ccccc2o1)N1CCOCC1	18	42*	17%	27*	61%	17%
COc1ccc(-c2nc3c(c(SCC(=O)Nc4ccccc4F)n2)Cc2cc(C)ccc2O3)cc1	0	.	.	.	.	.
Cc1ccc(C(=O)N2CCC(C)CC2)cc1C	12	35*	28%	17*	0%	10%
Cc1ccc2ccc(C(Nc3ccccc3)c3ccc(C(C)C)cc3)c(O)c2n1 (stereo not drawn)	-17	.	.	.	.	.
COc1ccccc1NC(=O)C1=C(C)Nc2nc(CCCO)nn2C1c1cccc(O)c1 (stereo not drawn)	14	.	.	.	.	.
Cc1ccc(C2(C)NC(=O)N(CC(=O)N(Cc3ccccc3)C(C)(C)C)C2=O)cc1 (stereo not drawn)	4	1	?	-2	?	-18%
COC(=O)c1c(C)[nH]c(-c2csc(N)n2)c1C	-3	-5	18%	2	?	-22%
COc1cccc(/C=C/C(=C2/C(=O)N(c3ccccc3)N=C2C)c2ccccc2)c1OC	-32	-8	17%	-3	?	5%
CN(C)CCNC(=O)Nc1ccc(F)cc1F	-11	11	-4%	-4	?	7%
COc1cc(OC)c(C(=O)Nc2cc(Cl)ccc2-n2cncn2)cc1OC	28	.	5.9µM*	.	5.9µM*	13µM*
O=C(CSc1ccc(Br)cc1)NC1CCCCCC1	-29	.	.	.	.	4%
O=C(Nc1ccc2c(c1)OCCO2)C(c1ccccc1)n1c(=O)c(-c2ccco2)nc2ccccc21 (stereo not drawn)	-16	.	.	.	.	.
Cc1cc(C)n(-c2nc(C(=O)O)cs2)n1	-20	-5	11%	8	7%	5%
CCC(=O)N1c2ccc(S(=O)(=O)NCCc3ccccc3)cc2CC1C (stereo not drawn)	?	2	18%	2	3%	-29%
CCOC(=O)NN=C1CCC(c2ccccc2)CC1 (stereo not drawn)	14	10	21%	9.8*	?	10%
O=C(Nc1cccc(S(=O)(=O)N2CCCCC2)c1)c1ccc([N+](=O)[O-])o1	0	14	?	29*	9.3µM*	?
O=C(N/N=C/c1ccc(Br)s1)c1cccnc1	-7	42*	?	26*	20%	?
